IL1B secr inh: blocks inflammasome-driven IL-1 beta release; THP-1 LPS/ATP IL-1B secretion, AlphaLISA, 16 h; hits give low values; 4.7% of 360,000 active; activity change, % at 57.5 µM; in the data active = activity change below about -50%; inconclusive = mostly about -30% to -49%
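THP-1 cells pretreated 1 hr with compounds (up to 57.5 uM final), then stimulated with LPS (250 ng/mL final) plus ATP (1.25 mM final); secreted IL-1B measured by AlphaLISA after 16 hr, decreased signal indicating inhibition.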
HepG2 viability: counter-screen for TGF-b inhibitors: cytotoxicity in HepG2 cells; HepG2 CAGA-GFP viability, ATP luminescence, 18 h; Potency, µM (titrated, usually from 46.1 µM), hits mostly cytotoxic; 0.76% of 410,000 active; AID 588856
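HepG2 CAGA-GFP cells (1000/well, DMEM with 1% FBS) received compound, then TGF-beta at 500 pg/mL final, and were incubated 18 hours at 37 degrees C. Viability was read by CellTiter-Glo luminescence. Media-only wells were set as complete cell-killing and DMSO as no toxicity.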
TGFb SMAD3 inh: blocks TGF-b signaling | HepG2 CAGA-GFP TGF-b/SMAD3 reporter, GFP fluorescence, 18 h; TGF-beta stimulated, 500 pg/mL final | Potency, µM (top dose mostly 46.1 µM), usual class: inhibitors | 1.2% of 410,000 active | AID 588855; note: nearly all actives have a fitted effect of over 65% in size
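Inhibition was scored as loss of TGF-beta-induced (500 pg/mL final, 18 hours, 37 degrees C) GFP in HEPG2 cells carrying a CAGA-GFP reporter, in DMEM with 1% FBS. Well GFP was summed per cell; Activity was normalised to unstimulated and stimulated DMSO wells, then concentration-response fitting.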
TDP1 cell noCPT: qHTS for Inhibitors of human tyrosyl-DNA phosphodiesterase 1 (TDP1): qHTS in cells in absence of CPT. DT40 Tdp1-/- hTDP1 cells, no CPT, ATP luminescence, 48 h. Potency, µM (doses to about 46.2 µM), hits mostly inhibitors. 15% of 420,000 active. AID 686978, 2013; note: nearly all actives have a fitted effect of over 55% in size
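Stably hTDP1-transfected Tdp1-null chicken DT40 cells were treated with library compounds minus camptothecin and grown for at least 48 hr at 37 °C, after which cellular ATP was quantified by luminescence.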
DT40 TDP1 CPT: growth inhibition of DT40 Tdp1-/-;hTDP1 cells with camptothecin (screen for TDP1 inhibitors); AID 686979; chicken DT40 Tdp1-/-;hTDP1 cells + 20 nM CPT, ATP luminescence, 48 h; 12% of 420,000 active; Potency, µM (highest dose often 46.2 µM), most hits filed as inhibitors; note: nearly all actives have a fitted effect of over 55% in size
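Chicken DT40 Tdp1-/- cells stably complemented with human TDP1 were seeded at 400 cells/well in medium containing 20 nM camptothecin, exposed to pin-transferred compounds, and grown at 37 °C for at least 48 hr. Viability was read as ATP luminescence.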
S-ASM inh: human S-ASM enzyme inhibition | 0.006% of 340,000 active | P17405 | placental ASM, HMU-PC fluorogenic substrate, 60 min | Potency, µM (doses to about 57.5 µM), most hits filed as inhibitors | AID 504937
Target sequence (P17405 47-631 limits assumed): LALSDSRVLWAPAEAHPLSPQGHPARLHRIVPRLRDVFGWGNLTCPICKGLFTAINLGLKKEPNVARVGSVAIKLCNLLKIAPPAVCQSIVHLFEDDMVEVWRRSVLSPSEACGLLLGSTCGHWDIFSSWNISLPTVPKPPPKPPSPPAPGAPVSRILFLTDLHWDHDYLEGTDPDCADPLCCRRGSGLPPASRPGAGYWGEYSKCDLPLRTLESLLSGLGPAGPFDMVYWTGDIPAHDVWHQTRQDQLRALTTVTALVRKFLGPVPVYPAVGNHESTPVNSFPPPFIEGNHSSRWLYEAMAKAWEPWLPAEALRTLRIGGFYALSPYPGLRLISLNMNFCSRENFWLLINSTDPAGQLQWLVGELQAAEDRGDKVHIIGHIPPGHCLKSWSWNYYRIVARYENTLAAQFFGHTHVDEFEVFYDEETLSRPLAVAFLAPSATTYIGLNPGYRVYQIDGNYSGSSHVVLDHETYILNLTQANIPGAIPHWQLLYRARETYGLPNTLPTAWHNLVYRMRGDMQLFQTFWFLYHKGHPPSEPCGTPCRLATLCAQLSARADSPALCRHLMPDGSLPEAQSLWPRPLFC
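qHTS format. ASM enzyme prepared from human placenta hydrolyses the fluorogenic substrate HMU-PC0 (9 uM final) over 60 min at 37 °C after a 10 min compound preincubation.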
Numbers stand for hits; – = inactive; ? = inconclusive; · = no result given; [ ] = dose if it differs, or a comment. Rows were chosen to be rich in hits. Some 19% of all compounds tested hit in one or more screens of this group. Unless noted, calls come from the whole dose curve; as a rule, active = well fitted curve in the direction sought with a large enough effect; inconclusive = small, poorly fitted or top-dose-only effect, or another doubt; inactive = no such curve, though single readings can be large; an effect the other way counts as inactive or inconclusive.

SMILES	IL1B secr inh	HepG2 viability	TGFb SMAD3 inh	TDP1 cell noCPT	DT40 TDP1 CPT	S-ASM inh
C=CCn1c(CNC(=O)c2cccs2)nnc1SCc1ccc(Cl)cc1Cl	?	–	–	?	?	–
COC(C/C=C/[C@H](O)[C@@H](C)OCc1ccccc1)OC	–	–	–	–	–	–
C=CCn1c(COc2ccccc2)nnc1SCC(=O)N/N=C/c1cc(Cl)ccc1O	–	–	?	?	?	–
COc1cc(C=CC(=O)N2CCN(CC(=O)N3CCCC3)CC2)cc(OC)c1OC	–	–	–	–	–	·
COc1ccc(/C=C2\N=C(c3ccccc3Cl)NC2=O)cc1	?	–	–	0.82µM	5.8µM	–
CC(=O)N1CCCc2cc(S(=O)(=O)N(CC(C)C)CC(C)C)ccc21	–	–	–	?	25.9µM	–
Cn1cc(/C=C/c2ccc3ccccc3n2)c2ccccc21	·	–	?	10µM	11µM	·
Cc1cc(-c2ccc(NS(=O)(=O)c3ccccc3)c(C)c2)ccc1NS(=O)(=O)c1ccccc1	–	–	–	12µM	13µM	–
CCc1ccccc1NC(=O)c1cc(S(=O)(=O)N2CCCc3ccccc32)ccc1F	·	–	–	18µM	16µM	·
COc1ccc(NC(=O)C2CCN(c3cc(-c4ccccc4)nc4ncnn34)CC2)cc1OC	-58	–	–	23µM	18µM	–
CCCCCCC[n+]1ccc(/C=C/c2c(C)[nH]c3ccccc23)cc1	·	–	–	0.316µM	0.316µM	·
CCCNC(=O)c1cc(C2CCCCN2C(=O)c2ccc3c(c2)CCO3)on1 (stereo unspecified)	–	–	–	–	–	·
COC(=O)c1ccc(NC(=O)c2cc(=O)c3ccc(C)cc3o2)cc1	·	–	–	–	–	·
CCOc1ccc(CNC(=O)C2=Cc3cccc(OC)c3OC2)cc1	·	–	–	?	?	·
CCc1ccccc1NC(=O)c1ccc(Cn2nc(N3CCN(c4ccccc4)CC3)ccc2=O)o1	·	–	?	11.6µM	14.6µM	·
COc1ccc(S(=O)(=O)N(C)c2ccc(C(=O)NC3CCCC3)cc2)cc1	–	–	–	–	–	–
COc1cccc(-c2cnc3c(NC=O)cc(-c4cccc(C(=O)N(C)C)c4)cn23)c1	–	–	3.5µM	?	?	·
CCn1c(CNc2ccc(C)cc2C)nnc1SCC(=O)N1CCCc2ccccc21	–	–	–	?	10µM	–
N#C/C(=C\c1ccccc1)C(=O)N(c1ccccn1)C1CCCCC1	-97.5	–	?	18.4µM	?	–
C=CCC(=O)N1CCC(n2nccc2NC(=O)CCOc2ccccc2)CC1	–	–	–	–	–	–
O=C(Nc1nnc([C@H]2C[C@H](O)[C@@H](CO)O2)s1)NC(c1ccccc1)c1ccccc1	–	–	–	–	?	·
CC1(C)CC(=O)C2=C(C1)NC(=O)CC2c1cc(F)ccc1F (stereo unspecified)	–	–	–	–	–	–
CCOc1ccccc1NC(=O)Cn1nc(N2CCN(c3ccccc3)CC2)ccc1=O	·	–	–	18.4µM	?	·
CN(C)c1ncc(C2=C(Cl)C(=O)C(N3CCCC3)=C(Cl)C2=O)s1	-104	–	–	1.2µM	0.92µM	–
CCCCC(CC)CNC(=O)c1ccc(Cn2c(=O)[nH]c3cc(OC)c(OC)cc3c2=O)cc1 (stereo unspecified)	·	–	–	?	?	·
SMILES	IL1B secr inh	HepG2 viability	TGFb SMAD3 inh	TDP1 cell noCPT	DT40 TDP1 CPT	S-ASM inh
Cc1c(/C=C/c2ccnc3ccccc23)ccc(N(C)C)c1C	·	–	?	11µM	?	·
Cc1ccc(OCC(=O)NNC(=S)NC(=O)c2ccc(Br)o2)c(C)c1	–	–	–	13µM	?	–
COCCNc1nc(NCCOc2ccccc2Cl)c2sc(-c3ccccc3)cc2n1	-59.6	14.1µM	?	13µM	9.2µM	·
NC(=O)c1cc([N+](=O)[O-])ccc1NCc1cccc(N)c1	–	–	–	–	–	–
Cc1nnsc1C(=O)N1CCN(c2cc(C(F)(F)F)ccn2)CC1	–	–	–	?	?	–
COc1ccc(OC)c(NC(=O)CCc2c(C)nn(-c3ccc(N4CCCC4)nn3)c2C)c1	·	–	?	15µM	21µM	·
CCn1cc(C(=O)O)c(=O)c2cc(F)c(N/N=C/c3ccccc3)cc21	–	–	–	13µM	?	–
Cc1ccc(NC(=O)c2sc3ncnc(N(C)C4CCCCC4)c3c2C)c(C)c1	·	–	–	?	?	·
CC(=O)c1ccc(NC(=O)CCn2cccn2)cc1	·	–	–	–	–	·
C=CCn1c(C)cc(C(=O)COC(=O)[C@@H](NC(=O)c2ccccc2Cl)C(C)C)c1C	–	–	–	?	?	–
CCOC(=O)c1cnc2c(C(F)(F)F)cccc2c1Nc1cccc(C(=O)OC)c1	·	–	–	15µM	?	·
COc1ccc(F)cc1-c1cc(C(=O)NCc2ccccc2)[nH]n1	-67	–	–	?	–	·
COc1ccc(NCc2ccsc2)cc1	?	–	–	–	–	–
COc1ccc(CC(=O)OC(C)C(=O)Nc2ccc(Cl)cn2)cc1 (stereo unspecified)	–	–	–	–	?	–
COC(=O)c1ccc(NC(=O)c2cccc(C)c2[N+](=O)[O-])cc1	–	–	–	–	–	–
CCC(C)Nc1nc(N)c([N+](=O)[O-])c(Nc2ccccc2OC)n1 (stereo unspecified)	-88	–	–	?	?	–
COc1ccc(-c2noc(CCC(=O)NCCCN3CCN(c4ccc(F)cc4)CC3)n2)cc1	–	–	–	18.4µM	18.4µM	–
O=C(c1ccc2ccccc2c1)N1CCN(Cc2ccccc2)CC1	–	–	?	–	?	–
CC1CN(CC(=O)NCCc2ccncc2)Cc2ccccc2O1 (stereo unspecified)	·	·	·	–	–[9.04 µM]	·
Cc1ccc(/C=N/NC(=O)NC23CC4CC(CC(C4)C2)C3)o1	–	–	–	–	–	–
COc1ccc(N2CC(C(=O)Nc3nc4ccc(F)cc4s3)CC2=O)c(OC)c1 (stereo unspecified)	–	–	–	?	?	–
O=C(Oc1ccc(F)cc1)c1cccnc1	–	–	–	–	–	–
